Data: PubChem BioAssay (NCI)
The panel holds about 83,000 compounds, 20% with a hit somewhere; the sample as a whole holds those more often.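 A percent growth of 40 corresponds to 60% growth inhibition; 0 means no net growth; -100 means all cells died. Active threshold: below 10.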 Active and inactive are the calls of the source.

Assays:
Assay in all cases: NCI-60 one-dose screen, 48 h (100 = growth as untreated, 0 = no growth, -100 = all killed)
Conditions in all cases: 10 µM unless noted
SK-MEL-2 melanoma = test system: SK-MEL-2 melanoma
EKVX NSCLC = test system: EKVX NSCLC
SN12C renal = test system: SN12C renal
UO-31 renal = test system: UO-31 renal
TK-10 renal = test system: TK-10 renal
ACHN renal = test system: ACHN renal
A498 renal = test system: A498 renal
CCRF-CEM leukemia = test system: CCRF-CEM leukemia
MOLT-4 leukemia = test system: MOLT-4 leukemia
SR leukemia = test system: SR leukemia
RPMI-8226 leukemia = test system: RPMI-8226 leukemia
OVCAR-8 ovarian = test system: OVCAR-8 ovarian
OVCAR-5 ovarian = test system: OVCAR-5 ovarian
OVCAR-4 ovarian = test system: OVCAR-4 ovarian
SK-OV-3 ovarian = test system: SK-OV-3 ovarian
IGROV1 ovarian = test system: IGROV1 ovarian
OVCAR-3 ovarian = test system: OVCAR-3 ovarian
HS 578T breast = test system: HS 578T breast
NCI/ADR-RES ovarian = test system: NCI/ADR-RES ovarian
T-47D breast = test system: T-47D breast

Measured: growth

O=C(Nc1nccs1)c1noc2ccccc12
inactive: SK-MEL-2 melanoma 109% | EKVX NSCLC 88.6% | SN12C renal 97.1% | UO-31 renal 86.1% | TK-10 renal 133% | ACHN renal 96.9% | A498 renal 101% | CCRF-CEM leukemia 85.7% | MOLT-4 leukemia 96.8% | SR leukemia 87% | RPMI-8226 leukemia 90.4% | OVCAR-8 ovarian 94.7% | OVCAR-5 ovarian 103% | OVCAR-4 ovarian 88.4% | SK-OV-3 ovarian 92.2% | IGROV1 ovarian 84.1% | OVCAR-3 ovarian 110% | HS 578T breast 97% | NCI/ADR-RES ovarian 106% | T-47D breast 57.5%

Cc1cnc(SCc2ccc(Cl)cc2Cl)nc1Nc1ccc(Cl)c(Cl)c1
inactive: SK-MEL-2 melanoma 87.9% | EKVX NSCLC 94.2% | SN12C renal 93% | UO-31 renal 74.6% | TK-10 renal 100% | ACHN renal 96.4% | A498 renal 85.7% | CCRF-CEM leukemia 85.6% | MOLT-4 leukemia 59.5% | SR leukemia 72% | RPMI-8226 leukemia 86.7% | OVCAR-8 ovarian 91.9% | OVCAR-5 ovarian 103% | OVCAR-4 ovarian 93.9% | SK-OV-3 ovarian 97.9% | IGROV1 ovarian 82.8% | OVCAR-3 ovarian 99.6% | HS 578T breast 90.8% | NCI/ADR-RES ovarian 95.9% | T-47D breast 68%

COc1cc2cc(c1Cl)N(C)C(=O)C[C@H](OC(=O)[C@H](C)N(C)C(=O)CCS)C[C@]1(C)O[C@H]1[C@H](C)[C@@H]1C[C@@](O)(NC(=O)O1)[C@H](OC)/C=C/C=C(\C)C2
inactive: SK-MEL-2 melanoma 20% | EKVX NSCLC 38.8% | SN12C renal 28.2% | UO-31 renal 47.4% | TK-10 renal 62.4% | ACHN renal 25.4% | CCRF-CEM leukemia 16.2% | MOLT-4 leukemia 13.1% | SR leukemia 12.2% | RPMI-8226 leukemia 24.4% | OVCAR-8 ovarian 13.7% | OVCAR-5 ovarian 44% | OVCAR-4 ovarian 28.8% | SK-OV-3 ovarian 18.7% | IGROV1 ovarian 18.5% | HS 578T breast 20.9% | NCI/ADR-RES ovarian 10.5% | T-47D breast 61.2%
active: A498 renal -21.9% | OVCAR-3 ovarian -4.97%

CN1CCN(/C=C2\CC(C(=O)NCc3ccc(Cl)cc3Cl)NC2=O)CC1 (stereo not given)
inactive: SK-MEL-2 melanoma 100% | EKVX NSCLC 116% | SN12C renal 106% | UO-31 renal 95% | TK-10 renal 92.7% | ACHN renal 110% | A498 renal 90.8% | CCRF-CEM leukemia 88% | MOLT-4 leukemia 95.2% | SR leukemia 90.3% | RPMI-8226 leukemia 93.9% | OVCAR-8 ovarian 99.1% | OVCAR-5 ovarian 110% | OVCAR-4 ovarian 110% | SK-OV-3 ovarian 107% | IGROV1 ovarian 109% | OVCAR-3 ovarian 108% | HS 578T breast 103% | NCI/ADR-RES ovarian 107% | T-47D breast 113%

CCN(CC)CC#CCOC(=O)[C@]1(C)CCC[C@]2(C)[C@H]3C[C@H]4C(C(C)C)=C[C@]3(CC[C@H]21)[C@@H]1C(=O)CCC(=O)[C@@H]14
inactive: SK-MEL-2 melanoma 72.3% | EKVX NSCLC 55.9% | SN12C renal 57.1% | UO-31 renal 50.9% | TK-10 renal 95.4% | ACHN renal 72.5% | A498 renal 102% | CCRF-CEM leukemia 20.5% | MOLT-4 leukemia 10.7% | SR leukemia 10.2% | RPMI-8226 leukemia 17.5% | OVCAR-8 ovarian 39.6% | OVCAR-5 ovarian 62.4% | OVCAR-4 ovarian 36.4% | SK-OV-3 ovarian 77.8% | IGROV1 ovarian 64.2% | OVCAR-3 ovarian 58.5% | HS 578T breast 69.3% | NCI/ADR-RES ovarian 45.7% | T-47D breast 35.5%

CCOCc1cc(C(C)(C)C)ccc1O
inactive: SK-MEL-2 melanoma 110% | EKVX NSCLC 98.3% | SN12C renal 102% | UO-31 renal 94.5% | TK-10 renal 93.8% | ACHN renal 105% | A498 renal 74.2% | CCRF-CEM leukemia 101% | MOLT-4 leukemia 99.4% | SR leukemia 88.7% | RPMI-8226 leukemia 106% | OVCAR-8 ovarian 95.4% | OVCAR-5 ovarian 105% | OVCAR-4 ovarian 103% | SK-OV-3 ovarian 97.8% | IGROV1 ovarian 107% | OVCAR-3 ovarian 115% | HS 578T breast 99.2% | NCI/ADR-RES ovarian 103% | T-47D breast 98.6%

CCN1CCN(Cc2ccc(NC(=O)c3cccc(C#Cc4cccc5[nH]nc(N)c45)c3)cc2C(F)(F)F)CC1
active: SK-MEL-2 melanoma -70.1% | EKVX NSCLC -46.4% | SN12C renal -35.4% | UO-31 renal -92.3% | TK-10 renal -94.4% | ACHN renal -81.1% | A498 renal -63.5% | CCRF-CEM leukemia -16.2% | MOLT-4 leukemia -31.2% | SR leukemia -49.2% | RPMI-8226 leukemia -36.9% | OVCAR-8 ovarian -69.9% | OVCAR-5 ovarian -20% | OVCAR-4 ovarian -2.48% | SK-OV-3 ovarian -13.5% | IGROV1 ovarian -60.3% | OVCAR-3 ovarian -62.8% | HS 578T breast -19.9% | NCI/ADR-RES ovarian -35% | T-47D breast -32%

O=C(Nc1cc(Nc2ncccc2-c2ncnc3nc[nH]c23)ccc1F)c1cc(C(F)(F)F)cc(C(F)(F)F)c1
inactive: EKVX NSCLC 20.4% | SN12C renal 16.5% | T-47D breast 11.1%
active: SK-MEL-2 melanoma -40% | UO-31 renal -37.4% | TK-10 renal -16.9% | ACHN renal -7.8% | A498 renal -19.1% | CCRF-CEM leukemia 2.41% | MOLT-4 leukemia -33.6% | SR leukemia -21.1% | RPMI-8226 leukemia -13% | OVCAR-8 ovarian -9.42% | OVCAR-5 ovarian -41% | OVCAR-4 ovarian -48.5% | SK-OV-3 ovarian -18% | IGROV1 ovarian 2.77% | OVCAR-3 ovarian -1.23% | HS 578T breast -19.1% | NCI/ADR-RES ovarian -20.8%

Cc1cccc(NC(=O)c2sc3nc4c(cc3c2N)CN(Cc2ccccc2)CC4)c1C
active: A498 renal -0.165% | OVCAR-3 ovarian -21.3%
inactive: SK-MEL-2 melanoma 30.3% | EKVX NSCLC 44.1% | SN12C renal 43.6% | UO-31 renal 51% | TK-10 renal 59% | ACHN renal 52.9% | CCRF-CEM leukemia 13.9% | MOLT-4 leukemia 22.5% | SR leukemia 25.5% | RPMI-8226 leukemia 26.8% | OVCAR-8 ovarian 34.3% | OVCAR-5 ovarian 57.4% | OVCAR-4 ovarian 61.7% | SK-OV-3 ovarian 42.2% | IGROV1 ovarian 48.5% | HS 578T breast 30.8% | NCI/ADR-RES ovarian 20.2% | T-47D breast 53%

Sc1cccc2cccnc12
inactive: SK-MEL-2 melanoma 21.5% | EKVX NSCLC 29.2% | SN12C renal 39.3% | UO-31 renal 25.6% | TK-10 renal 48.3% | ACHN renal 30.1% | A498 renal 65.9% | CCRF-CEM leukemia 14.4% | MOLT-4 leukemia 22.2% | RPMI-8226 leukemia 26.5% | OVCAR-8 ovarian 27.1% | OVCAR-5 ovarian 59.6% | OVCAR-4 ovarian 36.3% | SK-OV-3 ovarian 45.5% | IGROV1 ovarian 36.9% | OVCAR-3 ovarian 17.9% | HS 578T breast 71.9% | NCI/ADR-RES ovarian 24.8% | T-47D breast 40.5%
active: SR leukemia 6.61%

c1ccc(Sc2ncccn2)nc1
inactive: SK-MEL-2 melanoma 107% | EKVX NSCLC 106% | SN12C renal 106% | UO-31 renal 87.9% | TK-10 renal 109% | ACHN renal 98.2% | A498 renal 92.9% | CCRF-CEM leukemia 104% | MOLT-4 leukemia 98.4% | SR leukemia 95.5% | RPMI-8226 leukemia 65.6% | OVCAR-8 ovarian 100% | OVCAR-5 ovarian 101% | OVCAR-4 ovarian 98.1% | SK-OV-3 ovarian 99.4% | IGROV1 ovarian 108% | OVCAR-3 ovarian 102% | HS 578T breast 94% | NCI/ADR-RES ovarian 96.4% | T-47D breast 99.4%

COc1cc(C2=N/C(=C\c3cc4ccccc4nc3Oc3ccccc3)C(=O)N2C(=N)N)cc(OC)c1OC
inactive: SK-MEL-2 melanoma 84.7% | EKVX NSCLC 72.1% | SN12C renal 43.1% | UO-31 renal 55.3% | TK-10 renal 80.6% | ACHN renal 61.9% | A498 renal 69% | CCRF-CEM leukemia 87.3% | MOLT-4 leukemia 85.1% | SR leukemia 63.8% | RPMI-8226 leukemia 86.1% | OVCAR-8 ovarian 33.2% | OVCAR-5 ovarian 80.7% | OVCAR-4 ovarian 24.3% | SK-OV-3 ovarian 44.2% | IGROV1 ovarian 82.1% | OVCAR-3 ovarian 76.7% | HS 578T breast 33.7% | NCI/ADR-RES ovarian 52.6% | T-47D breast 49%

C=C1C(=O)O[C@H]2[C@H]1CCC(/C=N/c1ncc(Br)cc1N)=C\CC[C@@]1(C)O[C@@H]21
active: SN12C renal -24.8% | UO-31 renal -72.3% | TK-10 renal -4.72% | ACHN renal 2.47% | CCRF-CEM leukemia 0.102% | MOLT-4 leukemia -3.09% | SR leukemia -3.64% | RPMI-8226 leukemia -24.1% | OVCAR-8 ovarian 4.39% | IGROV1 ovarian -1.81% | OVCAR-3 ovarian -58.3% | T-47D breast 5.65%
inactive: SK-MEL-2 melanoma 46.6% | EKVX NSCLC 29% | A498 renal 78% | OVCAR-5 ovarian 49.4% | OVCAR-4 ovarian 37% | SK-OV-3 ovarian 69.3% | HS 578T breast 32.4% | NCI/ADR-RES ovarian 58%

O=C1CCc2ccccc2N1
inactive: SK-MEL-2 melanoma 101% | EKVX NSCLC 75.5% | SN12C renal 99.1% | UO-31 renal 90.3% | TK-10 renal 88.2% | ACHN renal 100% | A498 renal 111% | CCRF-CEM leukemia 107% | MOLT-4 leukemia 110% | SR leukemia 93.5% | RPMI-8226 leukemia 106% | OVCAR-8 ovarian 105% | OVCAR-5 ovarian 103% | OVCAR-4 ovarian 94.7% | SK-OV-3 ovarian 108% | IGROV1 ovarian 98.4% | OVCAR-3 ovarian 102% | HS 578T breast 103% | NCI/ADR-RES ovarian 101% | T-47D breast 109%

CCOc1ccc(C2N(c3cc(OC)c(OC)c(OC)c3)C(=O)C2(F)F)cc1 (stereo not given)
active: OVCAR-3 ovarian 7.25%
inactive: SK-MEL-2 melanoma 91.8% | EKVX NSCLC 75.3% | SN12C renal 51% | UO-31 renal 51.9% | TK-10 renal 103% | ACHN renal 55.3% | A498 renal 92.3% | CCRF-CEM leukemia 10.2% | MOLT-4 leukemia 18.1% | SR leukemia 16.2% | RPMI-8226 leukemia 14.6% | OVCAR-8 ovarian 43.2% | OVCAR-5 ovarian 66.5% | OVCAR-4 ovarian 49.6% | SK-OV-3 ovarian 71.9% | IGROV1 ovarian 37.8% | HS 578T breast 37.4% | NCI/ADR-RES ovarian 28.9% | T-47D breast 70%

Cc1ccc2nc3nc4ccc[nH]c4cc3c2c1
inactive: SK-MEL-2 melanoma 113% | EKVX NSCLC 56.8% | SN12C renal 105% | UO-31 renal 65.8% | TK-10 renal 46.9% | ACHN renal 81.8% | A498 renal 124% | CCRF-CEM leukemia 98.9% | MOLT-4 leukemia 119% | SR leukemia 18.1% | RPMI-8226 leukemia 49.3% | OVCAR-8 ovarian 99.7% | OVCAR-5 ovarian 90.9% | OVCAR-4 ovarian 65.8% | SK-OV-3 ovarian 89.2% | IGROV1 ovarian 68.2% | OVCAR-3 ovarian 77.6% | HS 578T breast 90.2% | NCI/ADR-RES ovarian 99.9% | T-47D breast 10.3%
